The supplement of paper PMC13380429

System: Vero E6 infected with SARS-CoV-2
Assay: inhibition of SARS-CoV-2 cytopathic effect; higher = more antiviral protection, active = above 15
Settings: 48 h

Measured: inhibition of SARS-CoV-2 cytopathic effect

CO[C@H]1O[C@@H]2O[C@@]3(C)CC[C@H]4[C@H](C)CC[C@@H]([C@H]1C)[C@@]24OO3 [artemether]
inactive: 1 nM 7.32% | 8.33 nM 4.82% | 100 nM 2.64% | 833.33 nM -2.72% | 10000 nM 0.52%

Oc1cccc(Nc2ccc(Nc3cccc(O)c3)nn2)c1 [beta-amyloid-synthesis-inhibitor]
inactive: 1 nM -0.67% | 8.33 nM 1.31% | 100 nM 0.24% | 833.33 nM 1.07% | 10000 nM 4.99%

CC[C@@H](CO)NC(=O)[C@@H]1C=C2c3cccc4[nH]cc(c34)C[C@H]2N(C)C1 [methylergometrine]
inactive: 1 nM -0.77% | 8.33 nM 0.44% | 100 nM -0.17% | 833.33 nM 0.13% | 10000 nM 0%

CN1CCN2c3c(cccc31)[C@@H]1CN(CCCC(=O)c3ccc(F)cc3)CC[C@@H]12 [lumateperone]
inactive: 1 nM -2.67% | 8.33 nM 2.96% | 100 nM 2.88% | 833.33 nM 2.75% | 10000 nM 2.86%

N=C(N)NC(=O)c1cnccn1 [pyrazinoylguanidine]
inactive: 1 nM 0.04% | 8.33 nM -6.78% | 100 nM -2.28% | 833.33 nM -5.59% | 10000 nM -0.5%

O=C(c1ccc(F)cc1)C1CCN(CCn2c(=S)[nH]c3ccccc3c2=O)CC1 [altanserin]
inactive: 1 nM -0.65% | 8.33 nM 0.82% | 100 nM 0.34% | 833.33 nM 2.37% | 10000 nM 1%

COc1ccc(/C=C/C(=O)O)cc1 [trans-4-methoxycinnamic-acid]
inactive: 1 nM 1.02% | 8.33 nM -0.31% | 100 nM -1.64% | 833.33 nM -0.87% | 10000 nM -1.56%

CCOC(=O)[C@H](CCc1ccccc1)N[C@H]1CCc2ccccc2N(CC(=O)O)C1=O [benazepril]
inactive: 1 nM 2.45% | 8.33 nM 4.14% | 100 nM 3.52% | 833.33 nM -1.12% | 10000 nM 1.56%

C[N+]1(CCCCC[N+]2(C)CCCC2)CCCC1 [pentolinium]
inactive: 1 nM 2.83% | 8.33 nM 4.75% | 100 nM 5.22% | 833.33 nM 4.57% | 10000 nM 0.64%
